Nrf2 ARE act – activates Nrf2 signaling | AREc32 ARE-luciferase reporter (MCF7-derived line), luminescence, 24 h | AID 624171 | Potency, µM (titrated, usually from 46.1 µM), without a hit: at the highest dose activation, most hits filed as activators | 410,000 compounds, 0.31% hits; further: % of control where 0% means no effect; nearly all actives have a fitted effect of over 65% in size
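Reporter line AREc32 (ARE-Fluc), seeded overnight in OPTI-MEM with 5% FBS; compound pin-transferred, 24 hr at 37 deg C, 5% CO2; luminescent read-out.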
Nrf2 block – Nrf2 pathway inhibition; A549 ARE-Fluc reporter, luciferase luminescence, 18-24 h; Potency, µM (highest dose often 46 µM), inactives show at the highest dose activity change, negative = inhibition, most hits filed as inhibitors; 360,000 compounds, 2.1% hits; AID 504444; further: on the % scale 0 is the no-effect control and ±100 the full control effect; nearly all actives have a fitted effect of over 60% in size
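Quantitative HTS in A549 cells stably bearing an antioxidant response element-firefly luciferase construct. Inhibition of Nrf2-driven transcription was scored by luminescence after 18-24 h of compound exposure at 37 °C.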
ELG1 repair inh – inhibitors of ELG1-dependent DNA repair in HEK293T cells; HEK293T ELG1-luciferase reporter, luminescence, 16 h; DNA damage induced by 5-fluorouridine; Potency, µM (top dose mostly 46.1 µM), without a hit: top-dose activity change, negative = inhibition, usual class: inhibitors; 330,000 compounds, 2.3% hits; further: on the % scale 0 is the no-effect control and ±100 the full control effect; nearly all actives have a fitted effect of over 55% in size
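Luminescence from the luciferase reporter, measured 30 min after ONE-Glo reagent at room temperature, was the read-out. Beforehand, 2,000 cells per well were exposed for 16 hr at 37 °C to 5-fluorouridine together with compound or vehicle.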
A549 tox – counter-screen for Nrf2 inhibitors: cytotoxicity in A549 cells. Potency, µM (titrated, usually from 46 µM), for the others: top-dose activity change, negative = cytotoxicity, hits mostly inhibitors. 390,000 compounds, 0.16% hits. AID 504648. A549 ARE-Fluc cells, CellTiter-Fluor viability, 18-24 h; further: on the % scale 0 is the no-effect control and ±100 the full control effect
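Cytotoxicity counterscreen: CellTiter-Fluor fluorescence was measured in A549 ARE_Fluc cells after 18-24 h of compound exposure in a concentration series. The subsequent BugLite luminescent read reports ARE-luciferase activity.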
ELG1 FLuc counter – luciferase inhibition in cell-free luciferin readout for ELG1 hits. shares compounds with ELG1 repair inh. cell-free firefly luciferase luminescence counter-screen, ViewLux. Potency, µM (doses to about 46.1 µM), inactives show top-dose activity change, negative = inhibition, hits mostly inhibitors. 350 compounds, 3% hits; further: on the % scale 0 is the no-effect control and ±100 the full control effect
ELG1-Luc inh – confirmation of human ELG1-dependent DNA repair inhibitors; shares compounds with ELG1 repair inh; HEK293T ELG1-luciferase levels, luminescence; cells co-treated with 5-fluorouridine; Potency, µM (titrated, usually from 46.1 µM), without a hit: top-dose activity change, negative = inhibition, hits mostly inhibitors; 670 compounds, 68% hits; further: on the % scale 0 is the no-effect control and ±100 the full control effect; nearly all actives have a fitted effect of over 55% in size
Target sequence (Q96QE3 whole entry, looked up): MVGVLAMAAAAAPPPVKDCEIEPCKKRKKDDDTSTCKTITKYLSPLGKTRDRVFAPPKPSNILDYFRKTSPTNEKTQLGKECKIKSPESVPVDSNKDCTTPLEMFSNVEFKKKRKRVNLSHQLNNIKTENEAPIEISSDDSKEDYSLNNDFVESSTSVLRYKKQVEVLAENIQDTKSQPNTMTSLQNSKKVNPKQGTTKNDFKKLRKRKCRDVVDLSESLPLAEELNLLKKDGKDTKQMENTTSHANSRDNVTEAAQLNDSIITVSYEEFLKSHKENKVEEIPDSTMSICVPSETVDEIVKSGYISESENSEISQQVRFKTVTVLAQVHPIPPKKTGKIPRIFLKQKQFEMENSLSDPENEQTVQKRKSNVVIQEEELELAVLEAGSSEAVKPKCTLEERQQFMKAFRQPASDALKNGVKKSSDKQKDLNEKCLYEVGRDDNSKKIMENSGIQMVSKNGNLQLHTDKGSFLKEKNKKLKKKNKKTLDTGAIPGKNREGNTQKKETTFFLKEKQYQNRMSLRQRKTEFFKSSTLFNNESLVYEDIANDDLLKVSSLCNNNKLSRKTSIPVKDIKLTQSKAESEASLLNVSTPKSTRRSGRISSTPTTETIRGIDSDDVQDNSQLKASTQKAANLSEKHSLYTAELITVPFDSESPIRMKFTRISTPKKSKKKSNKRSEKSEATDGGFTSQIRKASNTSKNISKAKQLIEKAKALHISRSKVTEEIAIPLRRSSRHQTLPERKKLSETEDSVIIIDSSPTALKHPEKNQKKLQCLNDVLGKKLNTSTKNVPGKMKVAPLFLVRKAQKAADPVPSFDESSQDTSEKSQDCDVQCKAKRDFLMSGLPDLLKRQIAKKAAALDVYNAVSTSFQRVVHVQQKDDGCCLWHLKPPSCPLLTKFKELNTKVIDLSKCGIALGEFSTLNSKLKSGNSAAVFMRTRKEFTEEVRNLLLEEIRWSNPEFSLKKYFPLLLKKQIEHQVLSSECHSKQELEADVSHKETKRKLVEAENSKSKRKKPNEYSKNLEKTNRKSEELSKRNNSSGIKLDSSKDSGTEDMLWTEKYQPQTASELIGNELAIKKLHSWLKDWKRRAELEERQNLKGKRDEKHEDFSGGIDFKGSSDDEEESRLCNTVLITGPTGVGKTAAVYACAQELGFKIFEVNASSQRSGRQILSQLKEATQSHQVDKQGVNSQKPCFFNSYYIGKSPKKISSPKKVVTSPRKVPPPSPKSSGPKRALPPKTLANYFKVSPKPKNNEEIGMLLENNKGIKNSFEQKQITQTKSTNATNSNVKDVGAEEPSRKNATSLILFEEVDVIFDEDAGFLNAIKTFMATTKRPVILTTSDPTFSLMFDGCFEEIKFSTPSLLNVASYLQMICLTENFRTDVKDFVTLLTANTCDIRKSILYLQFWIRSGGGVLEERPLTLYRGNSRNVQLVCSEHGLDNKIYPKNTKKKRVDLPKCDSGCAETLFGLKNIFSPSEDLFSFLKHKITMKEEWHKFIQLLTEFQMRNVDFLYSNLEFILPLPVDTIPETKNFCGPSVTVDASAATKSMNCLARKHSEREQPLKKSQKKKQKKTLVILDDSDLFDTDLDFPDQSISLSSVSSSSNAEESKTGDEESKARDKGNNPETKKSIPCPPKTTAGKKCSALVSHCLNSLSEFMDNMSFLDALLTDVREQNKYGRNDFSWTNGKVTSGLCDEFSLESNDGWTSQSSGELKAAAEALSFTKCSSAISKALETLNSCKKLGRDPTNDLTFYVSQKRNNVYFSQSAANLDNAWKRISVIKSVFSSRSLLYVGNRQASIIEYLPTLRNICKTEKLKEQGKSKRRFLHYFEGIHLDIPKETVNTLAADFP
ELG1 MMS Luc – MMS-stimulated human ELG1 repair inhibition, confirmed | shares compounds with ELG1 repair inh | HEK293T luciferase-tagged ELG1 level, MMS stimulated | Potency, µM (titrated, usually from 46.1 µM), for the others: top-dose activity change, negative = inhibition, most hits filed as inhibitors | 670 compounds, 53% hits | AID 624249; further: on the % scale 0 is the no-effect control and ±100 the full control effect; nearly all actives have a fitted effect of over 60% in size
ELG1 5-FU – confirmation of ELG1 repair inhibitors: viability with 5FU; shares compounds with ELG1 repair inh; cell viability with 5-FU, ELG1-dependent repair; Potency, µM (highest dose often 46.1 µM), inactives show top-dose activity change, negative = viability loss, most hits filed as cytotoxic; 670 tested, under 10 active; AID 624250;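 further: ELG1-luc HEK293T cells cotreated with 5-fluorouridine at 10 µM final; viability measured 16 h after compound addition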
ELG1 MMS viab – confirmation of ELG1 repair inhibitors: viability with MMS; shares compounds with ELG1 repair inh; Cell viability with MMS, ELG1-dependent DNA repair; Potency, µM (series often up to 46.1 µM), for inactives: at the highest dose activity change, negative = viability loss, most hits filed as cytotoxic; 670 compounds, 33% hits;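 further: ELG1-luc HEK293T cells co-treated with 10 µM MMS; viability read 16 h after compound addition; on the % scale 0 is the no-effect control and ±100 the full control effect; nearly all actives have a fitted effect of over 60% in size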
Cell viab unstim – affects unstimulated cell viability, ELG1 hit counter-screen; Potency, µM (top dose mostly 45.9 µM), inactives show at the highest dose activity change, negative = loss of viability, actives largely listed as cytotoxic; cell viability counter-screen, unstimulated, luminescence; shares compounds with ELG1 repair inh; 900 compounds, 8% hits;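 further: compound exposure lasted 16 hours before reading; on the % scale 0 is the no-effect control and ±100 the full control effect; nearly all actives have a fitted effect of over 55% in size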
FLuc enzyme – inhibits purified firefly luciferase, counter-screen for ELG1 hits; shares compounds with ELG1 repair inh; purified firefly luciferase, luminescence counter-screen; Potency, µM (top dose mostly 57.5 µM), without a hit: at the highest dose activity, negative = inhibition, actives largely listed as inhibitors; 350 compounds, 10% hits; AID 624253; further: on the % scale 0 is the no-effect control and ±100 the full control effect
* = called active by the depositor; u = inconclusive; x = no result shown; [ ] = remark or other dose. This is a sample that favours compounds with a hit; in the whole collection about 3.7% have one here. The call rests on the fitted dose curve; in most records, active means well fitted curve in the direction sought with a large enough effect; inconclusive means small, poorly fitted or top-dose-only effect, or another doubt; inactive means no such curve, though single readings can be large; an effect the other way counts as inactive or inconclusive. Potency means the concentration at half of the fitted maximal effect.

SMILES | Nrf2 ARE act | Nrf2 block | ELG1 repair inh | A549 tox | ELG1-Luc inh | ELG1 MMS Luc | ELG1 5-FU | ELG1 MMS viab | Cell viab unstim | others
COCCn1c(=N)c(C(=O)NCCc2ccc(OC)cc2)cc2c(=O)n3cccc(C)c3nc21 | 0% | 15% | u | -1% | 5µM* | u | u | 3% | u
O=C(CSc1ccc2nnc(-c3cccc(F)c3)n2n1)N1CCCc2ccccc21 | 1% | 2% | 12µM* | 5% | 14µM* | u | 10% | 6% | -5% | ELG1 FLuc counter=-5%;FLuc enzyme=-1%
COc1ccc(-c2nnc(SC(C)C(=O)Nc3cccc(Cl)c3)o2)cc1 (configuration not stated) | 0% | u | u | -1% | x | x | x | x | 1%
Cc1ccccc1OCc1nc2ccccc2c(=O)n1/N=C/c1cn[nH]c1-c1ccccc1 | 3% | u | 4.6µM* | u | 7.1µM* | 14µM* | u | u | u | ELG1 FLuc counter=-7%;FLuc enzyme=-18%
CCN(CC)C(=O)c1sc(NC(=O)c2cccnc2)c(C(=O)OC)c1C | 0% | 3% | 2.6µM* | 0% | 3.1µM* | -10% | u | 9% | u
C=CCc1c(OC(C)=O)c2ccccc2n(C)c1=O | 1% | 11% | 3.3µM* | -1% | u | 7.1µM* | 0% | 10µM* | u
COc1ccc(CN2CCN(CC(=O)Nc3ccccc3C(=O)NC3CC3)CC2)cc1F | 0% | 15% | 2.6µM* | 4% | 7.1µM* | u | u | 0% | 1%
Cc1cc(C)c2c(N)c(-c3nnc(SCc4ccc(Cl)cc4)n3C)sc2n1 | 0% | 11% | -13% | -2% | x | x | x | x | x
COc1ccc(-c2noc(CCC(=O)NC3CCCC3)n2)cc1 | 0% | u | -1% | -9% | x | x | x | x | x
COc1ccc2c(Sc3ccccc3)c(C(=O)NCc3cc(Br)ccc3OC)[nH]c2c1 | 3% | u | x | 6% | x | x | x | x | x
O=C1CCN(Cc2ccccc2)C=C1c1ccc2ccccc2c1 | 9% | u | u | -4% | x | x | x | x | -2%
Cc1nn(-c2ccccc2)c(N2CCCC2)c1/C=N/n1cnc2scc(-c3ccccc3)c2c1=O | 0% | u | 13µM* | 1% | 4.5µM* | u | 6% | -9% | u | ELG1 FLuc counter=2%;FLuc enzyme=-4%
C[C@H]1CN([C@@H](C)CO)S(=O)(=O)c2ccc(Br)cc2O[C@H]1CN(C)S(=O)(=O)c1ccccc1 | 0% | x | x | x | x | x | x | x | x
Cc1ccc(NC(=O)Nc2c[nH]c(=O)[nH]c2=O)c(Cl)c1 | 0% | u | x | -1% | x | x | x | x | x
CNC(=S)N1N=C(c2ccc(OC)cc2)CC1c1ccc(Cl)cc1Cl (configuration not stated) | 5% | -10% | 4.6µM* | 1% | u | -22% | u | -7% | 3%
COc1ccc(N2CCN(C(=O)CCC(=O)N3CCOc4ccc(Cl)cc43)CC2)cc1 | 3% | u | u | -3% | x | x | x | x | x
CC(C)CNC(=O)C1(C)CCCN1C(=O)C(C)(C)Oc1ccc(Cl)cc1 (configuration not stated) | 0% | x | x | x | x | x | x | x | x
COc1ccc(NS(=O)(=O)c2cccc(C(=O)OCC(=O)N3CCN(c4ccc(OC)cc4)CC3)c2)cc1 | 0% | 21µM* | 4.6µM* | -19% | u | 7.9µM* | -7% | 7.9µM* | u
O=C(c1ccc2c(c1)OCO2)N1CCN(c2cccc(C(F)(F)F)c2)CC1 | 0% | -25% | u | -8% | x | x | x | x | x
COc1ccc(CCNC(=O)CCc2c(C)c3cc4c(C)c(C)oc4cc3oc2=O)cc1OC | 3% | 6% | x | -1% | x | x | x | x | x
Cc1oc(-c2ccccc2F)nc1CS(=O)(=O)CC(=O)N1CCCCCC1 | 0% | -6% | -17% | 4% | x | x | x | x | x
O=C(c1ccccc1)c1cccc(NC(=O)c2ccco2)c1 | 6% | 7% | u | -7% | x | x | x | x | x
Fc1ccc(Nc2nc(-c3ccncc3)nc3ccccc23)cc1F | 3% | -13% | 1.8µM* | 9% | 1.4µM* | u | u | -7% | u | ELG1 FLuc counter=2%;FLuc enzyme=4%
CCCCc1ccc(C(=O)Nc2ccc3nc(N(CC)CC)cc(C)c3c2)cc1 | 0% | 5%[9.27 µM] | x | -14% | x | x | x | x | x
COc1cccc2cc(-c3cc(=O)oc4ccc(OCC(C)=O)cc34)oc12 | -1% | 10% | 2.6µM* | 0% | 6.3µM* | 11µM* | 8% | -16% | u
SMILES | Nrf2 ARE act | Nrf2 block | ELG1 repair inh | A549 tox | ELG1-Luc inh | ELG1 MMS Luc | ELG1 5-FU | ELG1 MMS viab | Cell viab unstim | others
CCc1ccc(CNC(=O)c2cnc(N3CCCCC3)c3ccccc23)cc1 | -1% | x | x | -1% | x | x | x | x | x
CC(C)c1nc2sc3c(=O)n(N)cnc3c2c2c1COC(C)(C)C2 | 0% | 2% | 7% | 0% | u | -5% | u | 3% | 2% | ELG1 FLuc counter=-2%;FLuc enzyme=-3%
CN(C)c1ccc(/C=C2\CCc3ccccc32)cc1 | x | x | x | x | x | x | x | x | -6%
C[C@@H](/C=C/c1ccc2ccccc2c1)C1COC(=O)C[C@H]1O (some centres not stated) | x | -5% | x | 0% | x | x | x | x | x
Cc1cc(C(=O)COC(=O)C2=COCCO2)c(C)n1-c1ccccc1 | -2% | u | u | 1% | x | x | x | x | u | ELG1 FLuc counter=11µM*;FLuc enzyme=0.092µM*
COc1ccc(NC(=O)Nc2cccc3c2O[C@H](CN(C)C(=O)NC(C)C)[C@@H](C)CN([C@H](C)CO)C3=O)cc1 | 0% | 3% | 21% | -1% | x | x | x | x | x
C=Cc1ccc(Cn2c(=O)n(C)c(=O)c3sccc32)cc1 | 4%[9.22 µM] | u | u | 8% | x | x | x | x | x
